Where two headings read alike, the source gives them in different places.
Columns and labels:
Parameters in all cases: species or system human, MV4-11 + K-562 + COLO205 + SK-N-BE2 + OVCAR-8
ERBB3 = conditions: read-out: apparent Kd, n = 1
EGFR = conditions: read-out: apparent Kd, n = 1
RIPK2 = conditions: read-out: apparent Kd, n = 1
EIF5B = conditions: read-out: apparent Kd; compound concentrations: 100 nM and 1000 nM (sheet 'Samples'), CATDS: 0.290212668862731; n = 1
FECH = conditions: read-out: apparent Kd; compound concentrations: 100 nM and 1000 nM (sheet 'Samples'), CATDS: 0.34999062122036301; n = 1
PLK1 = conditions: read-out: apparent Kd; compound concentrations: 100 nM and 1000 nM (sheet 'Samples'), CATDS: 0.37077800289250101; n = 1
PIK3CD = conditions: read-out: apparent Kd; compound concentrations: 100 nM and 1000 nM (sheet 'Samples'), CATDS: 0.982888258017659; n = 1
EPHA1 = conditions: read-out: apparent Kd; compound concentrations: 100 nM and 1000 nM (sheet 'Samples'), CATDS: 0.132169396234084; n = 1
EPHA2 = conditions: read-out: apparent Kd; compound concentrations: 100 nM and 1000 nM (sheet 'Samples'), CATDS: 7.9638266315165504E-2; n = 1
EPHA4 = conditions: read-out: apparent Kd; compound concentrations: 100 nM and 1000 nM (sheet 'Samples'), CATDS: 5.73813509995778E-2; n = 1
EPHA5 = conditions: read-out: apparent Kd; compound concentrations: 100 nM and 1000 nM (sheet 'Samples'), CATDS: 6.5260226509332095E-2; n = 1
EPHB2 = conditions: read-out: apparent Kd; compound concentrations: 100 nM and 1000 nM (sheet 'Samples'), CATDS: 6.01599429552135E-2; n = 1
EPHB4 = conditions: read-out: apparent Kd; compound concentrations: 100 nM and 1000 nM (sheet 'Samples'), CATDS: 8.2169743824678607E-2; n = 1
GAK = conditions: read-out: apparent Kd, n = 1
HSP90B1 = conditions: read-out: apparent Kd; compound concentrations: 100 nM and 1000 nM (sheet 'Samples'), CATDS: 5.9403199864953501E-2; n = 1
MAP4K4 = conditions: read-out: apparent Kd; compound concentrations: 100 nM and 1000 nM (sheet 'Samples'), CATDS: 6.0397447549850998E-2; n = 1
RIPK3 = conditions: read-out: apparent Kd; compound concentrations: 100 nM and 1000 nM (sheet 'Samples'), CATDS: 0.17935532425018; n = 1
TGFBR2 = conditions: read-out: apparent Kd; compound concentrations: 100 nM and 1000 nM (sheet 'Samples'), CATDS: 9.6643303505933295E-2; n = 1
TNIK = conditions: read-out: apparent Kd; compound concentrations: 100 nM and 1000 nM (sheet 'Samples'), CATDS: 7.16657274929937E-2; n = 1
EPHA7 = conditions: read-out: apparent Kd; compound concentrations: 100 nM and 1000 nM (sheet 'Samples'), CATDS: 1; n = 1
T10 = tested on: T1, T10; conditions: read-out: apparent Kd; compound concentrations:100 nM and 1000 nM (sheet 'Samples'); n = 1
T1 construct: gene NAT10

JAK2 = conditions: read-out: apparent Kd; compound concentrations:100 nM and 1000 nM (sheet 'Samples'); n = 1
PRKACG = conditions: read-out: apparent Kd; compound concentrations:100 nM and 1000 nM (sheet 'Samples'); n = 1
EIF2AK1 = conditions: read-out: apparent Kd; compound concentrations:100 nM and 1000 nM (sheet 'Samples'); n = 1
MAPK11 = conditions: read-out: apparent Kd; compound concentrations:100 nM and 1000 nM (sheet 'Samples'); n = 1
MAPK14 = conditions: read-out: apparent Kd; compound concentrations:100 nM and 1000 nM (sheet 'Samples'); n = 1
MAPK8 = conditions: read-out: apparent Kd; compound concentrations:100 nM and 1000 nM (sheet 'Samples'); n = 1
MAPK9 = conditions: read-out: apparent Kd; compound concentrations:100 nM and 1000 nM (sheet 'Samples'); n = 1
MAPKAPK2 = conditions: read-out: apparent Kd; compound concentrations:100 nM and 1000 nM (sheet 'Samples'); n = 1
PIP4K2C = conditions: read-out: apparent Kd; compound concentrations:100 nM and 1000 nM (sheet 'Samples'); n = 1
SIK2 = conditions: read-out: apparent Kd; compound concentrations:100 nM and 1000 nM (sheet 'Samples'); n = 1
SIK3 = conditions: read-out: apparent Kd; compound concentrations:100 nM and 1000 nM (sheet 'Samples'); n = 1
TAOK2 = conditions: read-out: apparent Kd; compound concentrations:100 nM and 1000 nM (sheet 'Samples'); n = 1
MAP2K5 = conditions: read-out: apparent Kd; compound concentrations:100 nM and 1000 nM (sheet 'Samples'); n = 1
YES1 = conditions: read-out: apparent Kd; compound concentrations:100 nM and 1000 nM (sheet 'Samples'); n = 1
NQO1 = conditions: read-out: apparent Kd; compound concentrations: 100 nM and 1000 nM (sheet 'Samples'), CATDS: 0.35542679551124801; n = 1
TESK2 = conditions: read-out: apparent Kd; compound concentrations: 100 nM and 1000 nM (sheet 'Samples'), CATDS: 0.39865436806100402; n = 1
[1] = compound concentrations: 100 nM and 1000 nM (sheet 'Samples'), CATDS: 1
[2] = compound concentrations:100 nM and 1000 nM (sheet 'Samples')

Cl.Nc1c(C(=O)c2ccc(CCCN3CCOCC3)cc2)cnn1-c1ccc(F)cc1 [RO1153427-001]
potency estimated from few doses (ERBB3; [1]): 1820 nM

COc1cc2ncnc(Nc3ccc(OCc4ccccc4Br)c(Cl)c3)c2cc1OC.Cl [GI261590A]
potency estimated from few doses (EGFR; [1]): 2230 nM

Cn1cncc1-c1cc2c(Nc3ccc(OCc4ccccc4)cc3)ncnc2cn1 [GW281179X]
potency estimated from few doses (EGFR; compound concentrations: 100 nM and 1000 nM (sheet 'Samples'), CATDS: 0.48641322117949298): 124 nM
potency estimated from few doses (RIPK2; compound concentrations: 100 nM and 1000 nM (sheet 'Samples'), CATDS: 0.514367617378505): 111 nM

COc1ccc(COc2cc(-n3cnc4ccccc43)sc2C(N)=O)cc1 [GSK1024304A]
potency estimated from few doses (EIF5B): 1710 nM
potency estimated from few doses (FECH): 1150 nM
potency estimated from few doses (PLK1): 1030 nM

Cl.O=S(=O)(c1cccc(F)c1)c1ccc(Nc2ncnc3cc(Br)sc23)cc1Cl [GSK306886A]
potency estimated from few doses (EGFR; compound concentrations: 100 nM and 1000 nM (sheet 'Samples'), CATDS: 0.33527903035184697): 1350 nM
potency estimated from few doses (PIK3CD): 11.9 nM

Nc1ccc(C#Cc2cncnc2Nc2ccc(OCc3cccc(F)c3)c(Cl)c2)cc1 [GW659893X]
potency estimated from few doses (EGFR; [1]): 404 nM

O=C(O[C@H]1CN[C@H](C#Cc2cc3ncnc(Nc4ccc(OCc5cccc(F)c5)c(Cl)c4)c3s2)C1)N1CCOCC1 [GW869810X]
potency estimated from few doses (EGFR; [1]): 72.2 nM

Nc1ncc(-c2cccc(S(N)(=O)=O)c2)c2scc(-c3ccc(F)c(Cl)c3)c12 [GW856804X]
potency estimated from few doses (EPHA1): 306 nM
potency estimated from few doses (EPHA2): 758 nM
potency estimated from few doses (EPHA4): 1770 nM
potency estimated from few doses (EPHA5): 1210 nM
potency estimated from few doses (EPHB2): 1530 nM
potency estimated from few doses (EPHB4): 710 nM
potency estimated from few doses (GAK; compound concentrations: 100 nM and 1000 nM (sheet 'Samples'), CATDS: 7.0423696237644606E-2): 1000 nM
potency estimated from few doses (HSP90B1): 1590 nM
potency estimated from few doses (MAP4K4): 1510 nM
potency estimated from few doses (RIPK2; compound concentrations: 100 nM and 1000 nM (sheet 'Samples'), CATDS: 0.101348300005731): 475 nM
potency estimated from few doses (RIPK3): 196 nM
potency estimated from few doses (TGFBR2): 518 nM
potency estimated from few doses (TNIK): 961 nM

COc1cccc(NC(=O)NCCNc2ccnc(Nc3ccc(F)cc3)n2)c1 [GSK1379879A]
potency estimated from few doses (EPHA7): 2400 nM

C[C@@H]1CC[C@@H](C(=O)Nc2ccccc2)CN1c1cc(-c2ccc3c(N)n[nH]c3c2)nc(N)n1 [GSK2286062A]
potency estimated from few doses (ERBB3; [2]): 1760 nM
potency estimated from few doses (T10): 1120 nM

O=C(O)C(F)(F)F.O=S1CCN(Cc2ccc(-c3ccc4ncnc(Nc5ccc(OCc6cccc(F)c6)c(Cl)c5)c4c3)o2)CC1 [GW576609A]
potency estimated from few doses (EGFR; compound concentrations: 100 nM and 1000 nM (sheet 'Samples'), CATDS: 0.496271215913483): 306 nM
potency estimated from few doses (JAK2): 1050 nM
potency estimated from few doses (PRKACG): 781 nM

Cn1c(=O)c(-c2ccccc2Cl)cc2cnc(NC3CCOCC3)nc21 [RO3303470-000]
potency estimated from few doses (EIF2AK1): 1090 nM
potency estimated from few doses (GAK; [2]): 695 nM
potency estimated from few doses (MAPK11): 20.2 nM
potency estimated from few doses (MAPK14): 24 nM
potency estimated from few doses (MAPK8): 318 nM
potency estimated from few doses (MAPK9): 202 nM
potency estimated from few doses (MAPKAPK2): 12.5 nM
potency estimated from few doses (PIP4K2C): 1140 nM
potency estimated from few doses (RIPK2; [2]): 503 nM
potency estimated from few doses (SIK2): 1330 nM
potency estimated from few doses (SIK3): 604 nM
potency estimated from few doses (TAOK2): 1880 nM

COc1cc2ncnc(Nc3ccc4c(cnn4Cc4ccccc4)c3)c2cc1OC.Cl [GW282449A]
potency estimated from few doses (EGFR; [2]): 1.29 nM
potency estimated from few doses (MAP2K5): 1120 nM
potency estimated from few doses (RIPK2; [2]): 210 nM
potency estimated from few doses (YES1): 1110 nM

CN(C)C(=O)O[C@@H]1CN[C@@H](C#Cc2cc3ncnc(Nc4ccc(OCc5cccc(F)c5)c(Cl)c4)c3s2)C1 [GSK238063A]
potency estimated from few doses (EGFR; compound concentrations: 100 nM and 1000 nM (sheet 'Samples'), CATDS: 0.84282841422731203): 175 nM
potency estimated from few doses (NQO1): 1700 nM

Cl.O=S(=O)(CCNCc1ccc(-c2ccc3ncnc(Nc4ccc(OCc5cccc(F)c5)c(Cl)c4)c3c2)o1)c1ccccc1 [GW633459A]
potency estimated from few doses (EGFR; compound concentrations: 100 nM and 1000 nM (sheet 'Samples'), CATDS: 0.67043836864821504): 597 nM
potency estimated from few doses (TESK2): 1830 nM

Fc1cccc(COc2ccc(Nc3ncnc4sc(-c5ccco5)cc34)cc2Cl)c1 [GSK969786A]
potency estimated from few doses (EGFR; [1]): 815 nM
